This note sets out measurements from PubChem BioAssay (NCI).

Molecules are shown by their SMILES. Compounds without any hit were thinned out: in the full panel of roughly 83,000, 20% have a hit.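 Interpretation: 100, growth as untreated; towards 0, rising growth inhibition; 0, no net growth; 0 to -100, cell death. Compounds scoring below 10 were considered active.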 Values without a mark were called inactive. Calls of active or inactive are those of the source.

Among the test systems are SK-MEL-2 melanoma; EKVX NSCLC; SN12C renal; UO-31 renal; TK-10 renal; ACHN renal; CAKI-1 renal; A498 renal; CCRF-CEM leukemia; MOLT-4 leukemia; RPMI-8226 leukemia; OVCAR-8 ovarian; OVCAR-5 ovarian; OVCAR-4 ovarian; SK-OV-3 ovarian; IGROV1 ovarian; OVCAR-3 ovarian; HS 578T breast; NCI/ADR-RES ovarian; SR leukemia.
Holding throughout (test): NCI-60 one-dose screen, 48 h (100 = growth as untreated, 0 = no growth, -100 = all killed)
What all share (settings): 10 µM unless noted

Take `CC(C)n1nc(C#Cc2cccc3cc(-c4cccc(C(F)(F)F)c4)ncc23)c2c(N)ncnc21`: the growth in the assay on SK-MEL-2 melanoma is 42.8%; in the assay with EKVX NSCLC it was 93.6%; with SN12C renal it was 86.1%; in the assay on UO-31 renal, 82%; with TK-10 renal, 85.1%; in the assay on ACHN renal, 68.7%. For the same compound, the growth in the assay with CAKI-1 renal is 86.8%; in the assay with A498 renal it was 83.5%; in the assay on CCRF-CEM leukemia it was 39.5%; in the assay on MOLT-4 leukemia it was 43.2%; with RPMI-8226 leukemia, 57.1%; in the assay with OVCAR-8 ovarian, 41.1%. Besides, the growth with OVCAR-5 ovarian is 86.1%; in the assay on OVCAR-4 ovarian, 78.8%; in the assay with SK-OV-3 ovarian it was 91%; in the assay with IGROV1 ovarian, 72%; in the assay with OVCAR-3 ovarian, 91.2%; in the assay with HS 578T breast, 65.2%. In addition, in the assay with NCI/ADR-RES ovarian, the growth was 82%.

For `C=C(C)[C@@H]1CC[C@]2(C(=O)NCC(=O)O)CC[C@]3(C)[C@H](CC[C@@H]4[C@@]5(C)Cc6c([nH]c7ccccc67)C(C)(C)[C@@H]5CC[C@]43C)[C@@H]12`, the growth with SK-MEL-2 melanoma is 92.4%; in the assay on EKVX NSCLC, 84.7%; with SN12C renal, 72.2%; with UO-31 renal, 55.4%; in the assay on TK-10 renal, 103%; in the assay with ACHN renal, 87.4%. In addition, the growth is 78.5% with CAKI-1 renal; 77.2% in the assay on A498 renal; 72.8% with CCRF-CEM leukemia; 78.4% with MOLT-4 leukemia; 79.8% with RPMI-8226 leukemia; 107% in the assay with OVCAR-5 ovarian. In addition, the growth with OVCAR-4 ovarian is 75.9%; in the assay with SK-OV-3 ovarian, 75.1%; with IGROV1 ovarian it was 83.3%; in the assay with OVCAR-3 ovarian, 90.5%; in the assay with HS 578T breast, 56.9%; with NCI/ADR-RES ovarian, 95.4%.

Turning to `C#C[C@]1(O)CC[C@H]2[C@@H]3CC=C4c5sc(N=C(N)N)nc5CC[C@]4(C)[C@H]3CC[C@@]21C`, the growth with SK-MEL-2 melanoma is -13.4% (active); in the assay with EKVX NSCLC, 12.7%; with SN12C renal, -56% (active); in the assay with UO-31 renal it was -77.7% (active); in the assay on TK-10 renal it was 13.4%; in the assay on ACHN renal it was -6.84% (active). Further, the growth with CAKI-1 renal was -19.9% (active); with A498 renal it was -90.8% (active); in the assay with CCRF-CEM leukemia, 4.5% (active); in the assay on MOLT-4 leukemia, -8.43% (active); with RPMI-8226 leukemia it was -29% (active); in the assay on OVCAR-8 ovarian it was 10.1%. In addition, the growth with OVCAR-5 ovarian was 28%; in the assay on OVCAR-4 ovarian, 29%; in the assay with SK-OV-3 ovarian it was -57.2% (active); in the assay on IGROV1 ovarian, 14.4%; in the assay with OVCAR-3 ovarian it was -44.2% (active); in the assay with NCI/ADR-RES ovarian it was 29.8%.

For the compound `CCC(O)(C(c1ccccc1)c1ccccn1)C(c1ccccc1)c1ccccn1` (stereo unspecified), the growth with SK-MEL-2 melanoma is 97.5%; in the assay on EKVX NSCLC, 97.7%; in the assay on SN12C renal, 110%; in the assay on UO-31 renal, 84.3%; in the assay on TK-10 renal, 107%; in the assay with ACHN renal, 95.2%. In addition, the growth is 90.3% in the assay on CAKI-1 renal; 96.7% in the assay with A498 renal; 114% with CCRF-CEM leukemia; 87% in the assay with MOLT-4 leukemia; 106% in the assay with OVCAR-8 ovarian; 96.4% with OVCAR-5 ovarian. Also, the growth was 107% with OVCAR-4 ovarian; 94.8% in the assay with SK-OV-3 ovarian; 101% in the assay with IGROV1 ovarian; 102% with OVCAR-3 ovarian; 131% in the assay on HS 578T breast; 109% with NCI/ADR-RES ovarian.

As for `CCOC(=O)c1nnn(C(Cc2ccccc2Cl)C(=O)OCC)c1C` (stereo unspecified), the growth is 107% in the assay with SK-MEL-2 melanoma; 106% in the assay with EKVX NSCLC; 104% with SN12C renal; 89.7% in the assay with UO-31 renal; 96.6% in the assay on TK-10 renal; 104% in the assay on ACHN renal. Besides, the growth is 90.8% in the assay with CAKI-1 renal; 103% in the assay with A498 renal; 88.5% in the assay with CCRF-CEM leukemia; 93.7% in the assay on SR leukemia; 96.3% in the assay on RPMI-8226 leukemia; 96.7% in the assay on OVCAR-8 ovarian. Further, the growth in the assay on OVCAR-5 ovarian was 106%; in the assay with OVCAR-4 ovarian, 104%; in the assay on SK-OV-3 ovarian, 102%; in the assay on IGROV1 ovarian, 112%; with OVCAR-3 ovarian, 111%; in the assay with HS 578T breast, 94.3%. The growth in the assay with NCI/ADR-RES ovarian was 107%.

Turning to `CNC(=O)NCC1OC(n2cnc3c(NC(=O)Nc4ccccc4)ncnc32)C2OC(C)(C)OC12` (stereo unspecified), the growth is 104% with SK-MEL-2 melanoma; 102% in the assay with EKVX NSCLC; 94.7% with SN12C renal; 73.7% in the assay on UO-31 renal; 134% with TK-10 renal; 105% with ACHN renal. For the same compound, the growth in the assay with CAKI-1 renal is 72.6%; in the assay on A498 renal it was 87.2%; in the assay with CCRF-CEM leukemia, 95.4%; in the assay with MOLT-4 leukemia, 103%; in the assay with RPMI-8226 leukemia, 87.2%; in the assay with OVCAR-8 ovarian it was 100%. Besides, the growth in the assay with OVCAR-5 ovarian was 109%; in the assay on OVCAR-4 ovarian it was 89.6%; in the assay with SK-OV-3 ovarian it was 79.3%; with OVCAR-3 ovarian it was 89%; with HS 578T breast, 102%; in the assay on NCI/ADR-RES ovarian, 101%.

As for `CC(=O)Nc1ccc2c(c1)Cc1c(F)cccc1-2`, the growth with SK-MEL-2 melanoma was 128%; in the assay with EKVX NSCLC, 101%; with SN12C renal it was 101%; in the assay with UO-31 renal, 49.2%; in the assay with TK-10 renal, 103%; with ACHN renal it was 93%. The growth in the assay with CAKI-1 renal is 87.2%; with A498 renal it was 77.6%; in the assay on CCRF-CEM leukemia it was 85.6%; in the assay with SR leukemia, 98.2%; in the assay with RPMI-8226 leukemia, 94.1%; in the assay on OVCAR-8 ovarian, 95.2%. The growth in the assay with OVCAR-5 ovarian was 106%; in the assay on OVCAR-4 ovarian, 106%; in the assay with SK-OV-3 ovarian, 115%; in the assay with IGROV1 ovarian, 98.8%; in the assay with OVCAR-3 ovarian, 105%; in the assay on HS 578T breast, 115%. In addition, the growth in the assay with NCI/ADR-RES ovarian was 107%.

For `Cn1cc(-c2ccc3ncc(-c4ccc(CC(=O)Nc5cc(C(C)(C)C)nn5C)cc4)cc3c2)cn1`, the growth with SK-MEL-2 melanoma is -9.17% [30 µM] (active); with EKVX NSCLC, 27.1% [30 µM]; in the assay on SN12C renal, 16.6% [30 µM]; in the assay with UO-31 renal, 7.45% [30 µM] (active); in the assay with TK-10 renal, 40.6% [30 µM]; in the assay with ACHN renal it was 8.71% [30 µM] (active). Besides, the growth is 5.68% [30 µM] (active) with CAKI-1 renal; 11.4% [30 µM] in the assay with A498 renal; -15.4% [30 µM] (active) in the assay on CCRF-CEM leukemia; -22.1% [30 µM] (active) with MOLT-4 leukemia; 3.22% [30 µM] (active) with OVCAR-8 ovarian; 46.2% [30 µM] in the assay with OVCAR-5 ovarian. Also, the growth is 12.6% [30 µM] in the assay with SK-OV-3 ovarian; 7.76% [30 µM] (active) with IGROV1 ovarian; 7.38% [30 µM] (active) with OVCAR-3 ovarian; 27.8% [30 µM] in the assay on HS 578T breast; -8.5% [30 µM] (active) in the assay with NCI/ADR-RES ovarian.
